TDP1 inh – qHTS Assay for Inhibitors of Tyrosyl-DNA Phosphodiesterase (TDP1). Tyrosyl-DNA phosphodiesterase 1 (Homo sapiens), Q9NUW8. recombinant TDP1, AlphaScreen DNA substrate cleavage. Potency, µM (series often up to 130 µM), without a hit: at the highest dose activity change, negative = inhibition, hits mostly inhibitors. 350,000 compounds, 0.28% hits. AID 485290, 2010; also: potency is read from the fitted curve at half-maximal effect; nearly all actives have a fitted effect of over 40% in size
Target sequence (Q9NUW8 whole entry, looked up): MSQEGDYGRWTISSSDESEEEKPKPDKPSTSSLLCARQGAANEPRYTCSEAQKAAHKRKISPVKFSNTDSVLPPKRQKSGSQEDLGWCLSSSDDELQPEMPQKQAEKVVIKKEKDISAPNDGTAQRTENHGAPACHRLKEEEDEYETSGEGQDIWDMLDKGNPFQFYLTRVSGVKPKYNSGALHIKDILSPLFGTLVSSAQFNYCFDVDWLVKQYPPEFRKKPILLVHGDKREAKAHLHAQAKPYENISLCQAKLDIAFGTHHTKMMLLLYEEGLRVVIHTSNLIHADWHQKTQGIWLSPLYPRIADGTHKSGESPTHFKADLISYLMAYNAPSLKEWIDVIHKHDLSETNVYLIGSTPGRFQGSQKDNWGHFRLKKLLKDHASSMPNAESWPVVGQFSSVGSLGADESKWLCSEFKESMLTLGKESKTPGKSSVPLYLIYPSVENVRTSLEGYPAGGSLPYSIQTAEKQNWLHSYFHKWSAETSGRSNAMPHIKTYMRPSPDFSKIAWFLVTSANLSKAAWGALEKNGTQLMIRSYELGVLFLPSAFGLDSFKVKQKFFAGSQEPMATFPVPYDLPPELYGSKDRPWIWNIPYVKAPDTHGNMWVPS
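Recombinant human Tdp1 (E. coli-expressed, 1 nM final) preincubated with compounds 15 min at room temperature, then 5'-biotin/3'-phosphotyrosine-FITC DNA substrate (15 nM final) added for 5 min. AlphaScreen beads (10 ug/ml final) added 10 min; cleavage lowers signal.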
TDP1 cell CPT – qHTS for Inhibitors of human tyrosyl-DNA phosphodiesterase 1 (TDP1): qHTS in cells in presence of CPT | chicken DT40 Tdp1-/-;hTDP1 cells + 20 nM CPT, ATP luminescence, 48 h | Potency, µM (highest dose often 46.2 µM), inactives show at the highest dose activity change, negative = growth inhibition, hits mostly inhibitors | 420,000 compounds, 12% hits | AID 686979, 2013; also: potency is read from the fitted curve at half-maximal effect; nearly all actives have a fitted effect of over 55% in size
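Cell growth measured by CellTiter-Glo luminescence after a minimum 48 h, 37 C compound exposure with 20 nM CPT in Tdp1-knockout DT40 cells stably expressing hTDP1, seeded 400/well; qHTS titration format.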
IL-1B inflam inh – qHTS for Inhibitors of Inflammasome Signaling: IL-1-beta AlphaLISA Primary Screen | AID 743279, 2014 | 360,000 compounds, 4.7% hits | activity change, % at 57.5 µM | THP-1 LPS/ATP IL-1B secretion, AlphaLISA, 16 h; active compounds read low; in the data active = activity change below about -50%; inconclusive = mostly about -30% to -49%
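Secreted IL-1B measured by AlphaLISA bead assay after 16 h compound exposure of THP-1 cells; compounds (final up to 57.5 uM) added 1 h before LPS (250 ng/mL) and ATP (1.25 mM) stimulation; lower signal means less secretion.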
TDP1 cell noCPT – qHTS for Inhibitors of human tyrosyl-DNA phosphodiesterase 1 (TDP1): qHTS in cells in absence of CPT; Potency, µM (doses to about 46.2 µM), for the others: at the highest dose activity change, negative = growth inhibition, usual class: inhibitors; DT40 Tdp1-/- hTDP1 cells, no CPT, ATP luminescence, 48 h; 420,000 compounds, 15% hits; also: potency is read from the fitted curve at half-maximal effect; nearly all actives have a fitted effect of over 55% in size
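Camptothecin absent (DMSO only). Human TDP1-complemented DT40 knockout cells, 400 cells/well, 37 °C for minimum 48 hr; ATP measured via CellTiter-Glo, 30 min dark incubation, luminescence.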
Six1-Eya2 blk – qHTS Assay for Inhibitors of the Six1/Eya2 Interaction; Homeobox protein SIX1 (Homo sapiens) + Protein phosphatase EYA2 (Homo sapiens), …; AlphaScreen GST-Six1/His-Eya2 binding, biochemical; active compounds read low; activity change, % (test concentration not listed); 360,000 compounds, 0.56% hits; AID 651725, 2012; in the data active = activity change below about -65%; inconclusive = mostly about -30% to -63%
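AlphaScreen luminescence read after one hour at 37 °C in darkness. Pin-transferred compounds met GST-Six1 and His-Eya2 protein (5X stock 250 nM/500 nM) plus glutathione donor and Ni-chelate acceptor beads (5X, 50 ug/mL).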
CtBP-E1A blk – qHTS Assay for Inhibitors of the CtBP/E1A Interaction. CtBP / adenovirus E1A interaction (AlphaScreen). AlphaScreen GST-E1A/His-CtBP binding, 1536-well; active compounds read low. activity change, % (concentration not given with the values). 340,000 compounds, 0.49% hits. AID 651724, 2012; in the data active = activity change below about -65%; inconclusive = mostly about -30% to -63%
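AlphaScreen with 125 nM GST-E1A and 125 nM His-CtBP (5X stocks) in Tris pH 8.0, 300 mM NaCl, BSA, Tween 20, TCEP. Compounds preincubated 2 h at 37 deg C, then glutathione donor/nickel acceptor beads added for 1 h at 37 deg C in dark.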
The depositor's hits bear a star; ? = inconclusive; / = not tested or not shown; [ ] = dose if it differs, or a comment. Hits are enriched below; roughly 18% of the tested compounds scored in any of these assays. Unless noted, calls follow the shape of the dose curve; as a rule, active = well fitted curve in the direction sought with a large enough effect; inconclusive = small, poorly fitted or top-dose-only effect, or another doubt; inactive = no such curve, though single readings can be large; an effect the other way counts as inactive or inconclusive. % is scaled to controls: 0 for no effect and ±100 for the full control effect.

SMILES	TDP1 inh	TDP1 cell CPT	IL-1B inflam inh	TDP1 cell noCPT	Six1-Eya2 blk	CtBP-E1A blk
O=C(/C=C/NNC(=O)c1ccccc1)c1ccccc1	6%	0.58µM*	37	0.82µM*	-1	3
Cc1ccc(-c2noc(CCC(=O)Nc3cccc(C#N)c3)n2)cc1	4%	?	-5	18µM*	-3	9
COc1ccc(CC(=O)N(Cc2ccccc2)c2cccc(C)c2)cc1OC	2%	?	?	15µM*	0	3
NC(=O)C1(Nc2ccc(-c3ccc(Cl)cc3)cc2)CCCC1	/	16µM*	5	?	-9	7
O=C(CCc1ccccc1)NNC(=O)COc1ccccc1	6%	-6%	3	-5%	1	4
CC1CCCC(NC(=O)CCNS(=O)(=O)c2ccc(Br)cc2)C1C (stereo not given)	3%	-26%	?	-23%	4	-18
CC12CC(NC(=O)N1c1cccc(C(=O)Nc3ncn[nH]3)c1)c1ccccc1O2 (stereo not given)	3%	1%	-68*	-3%	0	1
O=C(Nc1ccc2c(c1)OCO2)C1CCN(S(=O)(=O)c2cccs2)CC1	8%	-20%	-22	-17%	-23	-4
COc1ccc(Cn2cc(C(=O)c3ccccc3)c(=O)c3cc(OC)ccc32)cc1	1%	3%	-12	-10%	-2	2
COc1ccc(C(CC(=O)N2CCCC(C)C2)c2c(OC)cc(OC)c3c(-c4ccccc4)cc(=O)oc23)cc1 (stereo not given)	/	?	-10	15µM*	-16	-4
Cc1nn(Cc2noc(C(=O)NCc3cccc(F)c3)n2)c(C)c1Br	5%	2%	/	-9%	/	/
CC(C)(C)NC(=S)NNC(=O)c1cccc(Br)c1	8%	5.8µM*	10	6.5µM*	5	/
CC(C)CCNS(=O)(=O)c1ccc(N2CCCCS2(=O)=O)cc1	1%	12µM*	/	9.2µM*	/	/
CC(C)c1c(C(=O)N(C)C2CCN(C)CC2)cnn1-c1nccc(-c2ccco2)n1	/	10%	/	-10%	/	/
CC1(c2ccc(OC(F)F)cc2)NC(=O)N(CC(=O)Nc2ccc(OC(F)F)cc2)C1=O (stereo not given)	/	?	21	?	-1	5
COc1ccccc1CC(=O)Nc1ccc2nc(Nc3cccc(C(F)(F)F)c3)cc(C)c2c1	-2%	7.3µM*	/	5.8µM*	/	/
CN(c1ccccc1)S(=O)(=O)c1cc(C(=O)Nc2ccccc2N2CCOCC2)ccc1Cl	/	16µM*	?	9.2µM*	-2	9
CCOC(=O)C1=C(N)N2C(=O)C(C)SC2=C(C(=O)OCC)C1c1ccc(O)cc1 (stereo not given)	/	-10%	34	-14%	-16	0
CN(C(=O)c1cccc(NC(=O)Cc2cccc(NC(=O)C3CCN(C(=O)CCc4ccccc4)CC3)c2)c1)C1CC1	/	-96%	-17	23µM*	-3	-1
O=C(NCc1ccc2c(c1)OCO2)c1cc(-c2ccncc2)nc2ccccc12	3%	16µM*	3	?	-4	1
Cc1ccc(CNc2nc3c(S(=O)(=O)c4ccccc4)nnn3c3ccsc23)cc1	3%	-28%	/	-14%	/	/
O=C(Nc1cccc(-c2cscn2)c1)C1CCN(Cc2ccc(CO)o2)CC1	1%	-10%	0	?	3	/
COc1cc(CNc2ccc3[nH]c(=O)[nH]c3c2)ccc1OCc1ccc(F)cc1	6%	?	-7	-23%	-12	-2
CC(=O)C1=C(C)NC(SCC(=O)c2ccc(Cl)c(Cl)c2)=C(C#N)C1c1ccco1 (stereo not given)	6%	?	-57*	?	-1	10
Cc1ccccc1OCCc1c(C)[nH]c(=S)[nH]c1=O	5%	1.5µM*	57	0.82µM*	6	1
SMILES	TDP1 inh	TDP1 cell CPT	IL-1B inflam inh	TDP1 cell noCPT	Six1-Eya2 blk	CtBP-E1A blk
COc1cccc(C(=O)C2CCCN(Cc3cccc(OCCO)c3)C2)c1 (stereo not given)	/	17%	-2	-17%	-2	-9
O=C(NC(=S)Nc1ccc(N2CCN(C(=O)c3ccccc3)CC2)cc1)c1cccs1	5%	?	-60*	26µM*	-9	-11
CC(C)C(=O)N1CCC1(C)C(=O)Nc1cc(-c2ccccc2)nn1C (stereo not given)	/	?	10	-28%	-3	22
Cc1cc(C)c(S(=O)(=O)N2CCN(C(=O)c3c(C)nn(-c4ccccc4)c3Cl)CC2)c(C)c1	/	?	?	?	-25	10
O=C1CCCN1CCCNc1nc(NCc2ccccc2)nc2ccsc12	/	18µM*	?	18µM*	-10	-10
Cc1ccc(OCCNc2ccc(S(=O)(=O)N3CCCC3)cn2)cc1	-3%	-8%	-15	?	4	9
COc1ccccc1NS(=O)(=O)c1cc(NC(=O)CCC(=O)c2cccs2)ccc1Cl	3%	?	-2	?	?	?
CC(=O)Nc1cc(C)nn1-c1nc(C)cc(C)n1	5%	-6%	2	-4%	-1	2
CCN(CC)CCNC(=O)C1CCCN(c2ncnc3onc(C)c23)C1 (stereo not given)	4%	0%	/	-5%	/	/
COc1ccc(CNC(=O)N2CCN(c3cccc(Cl)c3)CC2)cc1OC	2%	?	-16	?	-13	0
COc1ccc(-c2nc(NC(=O)c3n[nH]c(=O)c4ccccc34)sc2C)cc1	3%	21µM*	18	9.2µM*	-2	-1
C=CCN1C(=S)N[C@@H]2CS(=O)(=O)C[C@@H]21	1%	3%	11	-2%	2	3
COCC(=O)OC/C(O)=C(\C#N)c1nc2ccccc2[nH]1	5%	2.9µM*	-104*	2.6µM*	-16	-10
C#CCOc1c(Br)cc(C2C(C(=O)OC)=C(C)NC3=C2C(=O)c2ccccc23)cc1OCC (stereo not given)	/	?	/	5.8µM*	/	/
COc1ccc(C(=O)CC2(O)C(=O)N(CCc3ccccc3)c3ccc(Br)cc32)cc1OC (stereo not given)	/	16µM*	/	?	/	/
COc1ccc(C2c3c(n(C)c4ccccc34)C(=O)N2CC(=O)Nc2cc(Cl)ccc2C)cc1 (stereo not given)	6%	?	/	21µM*	/	/

Screening results from PubChem.
